Experimental data published in PubChem BioAssay AID2796 (The Scripps Research Institute Molecular Screening Center, 2010).
Screen size: about 320,000 compounds; about 8,000 (2.5%) were called active. Only a selection was taken, and actives are over-represented in it overall. Unmarked numbers belong to inactive results. Cut-off read from the data, not from the text of the source: active = activation above about 47%; inactive = the rest.

Biological target: Aryl hydrocarbon receptor (Homo sapiens) (UniProt P35869)
Sequence (P35869 whole entry, looked up): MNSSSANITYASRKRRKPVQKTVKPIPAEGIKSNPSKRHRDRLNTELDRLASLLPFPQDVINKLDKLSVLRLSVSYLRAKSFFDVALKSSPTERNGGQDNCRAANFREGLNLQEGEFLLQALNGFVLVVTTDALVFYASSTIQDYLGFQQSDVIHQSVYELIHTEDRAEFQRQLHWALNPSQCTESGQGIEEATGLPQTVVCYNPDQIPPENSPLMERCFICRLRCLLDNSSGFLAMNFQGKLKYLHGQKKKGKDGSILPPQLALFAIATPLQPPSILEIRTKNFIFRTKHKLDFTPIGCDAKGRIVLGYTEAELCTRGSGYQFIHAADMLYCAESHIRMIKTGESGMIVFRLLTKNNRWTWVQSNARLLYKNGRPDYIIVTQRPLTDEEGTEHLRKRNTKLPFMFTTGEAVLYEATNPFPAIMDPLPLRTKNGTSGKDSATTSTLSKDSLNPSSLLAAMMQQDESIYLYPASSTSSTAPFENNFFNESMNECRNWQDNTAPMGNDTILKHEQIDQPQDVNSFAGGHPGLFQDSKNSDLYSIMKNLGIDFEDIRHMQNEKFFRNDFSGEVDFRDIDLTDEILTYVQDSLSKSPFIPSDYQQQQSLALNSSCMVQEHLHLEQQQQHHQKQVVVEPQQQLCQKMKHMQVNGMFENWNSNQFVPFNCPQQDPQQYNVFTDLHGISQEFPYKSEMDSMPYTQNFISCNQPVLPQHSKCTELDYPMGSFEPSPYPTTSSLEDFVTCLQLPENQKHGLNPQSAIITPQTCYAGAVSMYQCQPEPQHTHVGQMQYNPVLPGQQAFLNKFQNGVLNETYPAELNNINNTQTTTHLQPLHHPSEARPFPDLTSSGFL
Assay: AHR activators, primary screen, cell-based, luminescence, luciferase reporter, human (AID 2796);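 note: 0% = vehicle wells and 100% = reference agonist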
Settings: AHR-responsive luciferase reporter cells, at 5 µM, active compounds read high

| Structure (SMILES) | activation |
| --- | --- |
| Cc1ccccc1NCC(=O)N/N=C\c1ccc([N+](=O)[O-])s1 | 56.7% (active) |
| Cc1cccc(C)c1NC(=O)C1CCCN1C(=O)OC(C)(C)C (stereo not given) | 4.06% |
| Cn1ncc(Br)c1C(=O)NCc1cccs1 | -1.33% |
| COc1ccc(COCCN2CCN(S(=O)(=O)c3ccccc3)CCC2=O)cc1 | 2.49% |
| COc1ccc(N(CC(=O)N2CCOCC2)S(=O)(=O)c2ccccc2)cc1Cl | 0.59% |
| CCOc1ccc(OCc2cccc(C(=O)N(CC)CC)c2)cc1 | -5.06% |
| N#CCC(=O)NC(=O)NCC1CC1 | 3.61% |
| Cc1nnc(SCC(=O)NC(=O)NC2CCCC2)n1N | 1.5% |
| CCn1c(=N)n(CC(=O)c2cccc(OC)c2)c2ccccc21 | 50.3% (active) |
| COc1ccc(S(=O)(=O)N2CCOCC2)cc1NC(=O)CSc1ncnc2ccccc12 | 13.1% |
| O=C(Nc1ccc(C(F)(F)F)cc1)c1cccc(-n2cnnn2)c1 | 102% (active) |
| Clc1ccc(-c2nnc(SCc3nc4ccccc4s3)o2)cc1 | 18.2% |
| CCOC(=O)Cc1ncccc1C(=O)Nc1ccc(OC(F)(F)F)cc1 | 78.1% (active) |
| O=C(Nc1ccc(Cl)cn1)c1ccc2c(c1)OCCO2 | -5.76% |
| COc1ccc(C)cc1-n1nnnc1SCc1nc2ccccc2c(=O)[nH]1 | 24.9% |
| CCOC(=O)CCP(=O)(O)C(O)(c1ccccc1)c1ccccc1 | -2.52% |
| O=C(/C=C/Sc1ncn[nH]1)c1ccc(Cl)cc1 | 0.35% |
| O=C(NCc1ccco1)c1nc2ncccn2n1 | -0.33% |
| CCn1c2ccccc2c2cc(NC(=O)COC(=O)c3cc(S(=O)(=O)N4CCCCC4)ccc3Cl)ccc21 | 34.2% |
| COc1ccc(/C=N/n2nnnc2N)cc1OC | 9.89% |
| CC(=O)N[C@H]1[C@H]([C@H](O)[C@H](O)CO)OC(C(=O)O)=C[C@@H]1O | 0.57% |
| O=C(COc1ccc(F)cc1Br)NCC1COc2ccccc2O1 (stereo not given) | 2.44% |
| O=C1OC[C@@H]2CCCN2C(=O)[C@H](CC(=O)N(CCO)Cc2ccccc2)C/C=C\CC[C@@H]1Cc1ccc(F)cc1 | -2.45% |
| Cc1[nH]nc(SCC(=O)NCC(C)C)c1[N+](=O)[O-] | -0.18% |
| Cc1ccc(SC(CC(=O)c2ccc(C(C)(C)C)cc2)C(=O)O)cc1 (stereo not given) | -1.16% |
